Assay results: PubChem BioAssay (EPA / NIEHS)
Inconclusive results are not listed. Active and inactive are the calls of the source. The calls were made as follows: active = hit-call score of the fitted dose curve at least 0.9, where 1 is the maximum; inconclusive = response in the unintended direction; inactive = score below 0.9.

target: Cellular tumor antigen p53 (Homo sapiens) (UniProt P04637); experiment: TOX21_p53_BLA_p4_ratio: Tox21 HCT-116 p53 Agonism Beta-lactamase Assay, Ratio, Phase 4 (AID 2283601)
Sequence (P04637 whole entry, looked up): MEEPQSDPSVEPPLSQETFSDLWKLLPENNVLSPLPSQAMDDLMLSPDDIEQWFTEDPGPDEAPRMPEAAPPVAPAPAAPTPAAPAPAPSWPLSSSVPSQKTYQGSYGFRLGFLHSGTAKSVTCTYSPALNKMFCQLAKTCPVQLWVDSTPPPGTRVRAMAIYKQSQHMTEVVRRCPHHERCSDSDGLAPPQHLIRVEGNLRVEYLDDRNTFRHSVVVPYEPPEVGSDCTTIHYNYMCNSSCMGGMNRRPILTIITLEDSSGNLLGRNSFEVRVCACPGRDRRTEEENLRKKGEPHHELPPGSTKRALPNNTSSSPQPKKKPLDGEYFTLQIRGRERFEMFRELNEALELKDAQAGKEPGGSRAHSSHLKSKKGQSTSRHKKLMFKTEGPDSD
Summary of the method: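 Signal is the blue/green (460nm/530nm) ratio of cleaved versus uncleaved CCF4-AM substrate, read after 2 h substrate loading. Cells were HCT116 carrying the p53-responsive beta-lactamase reporter, dosed 16 h at 37C, 5% CO2; CellTiter-Glo measured in parallel.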

| Compound | AC50 | outcome |
| --- | --- | --- |
| C[C@@]12C(=O)OC(=O)[C@]1(C)C1CCC2O1 | 2.91 µM (active) | – |
| CN(C)CCn1nnnc1SCC1=C(C(=O)O)N2C(=O)[C@@H](NC(=O)Cc3csc(N)n3)[C@H]2SC1 | – | inactive |
| COc1cc(NS(=O)(=O)c2ccc(N)cc2)ncn1 | – | inactive |
| CN(C)CCC(c1ccccc1)c1ccccn1 (configuration not stated) | – | inactive |
| CC1=C(/C=C/C(C)=C/C=C/C(C)=C/C=C/C=C(C)/C=C/C=C(C)/C=C/C2=C(C)CCCC2(C)C)C(C)(C)CCC1 | – | inactive |
| OCCN1CCN(CCO)CC1 | – | inactive |
| C/C=C/C=C/CO | – | inactive |
| CC1CCC(NC(=O)N(CCCl)N=O)CC1 (configuration not stated) | – | inactive |
| CC(=O)N[C@@H](CC(C)C)C(=O)O | – | inactive |
| Cc1cc(=O)oc2cc(O)cc(O)c12 | 41.7 µM (active) | – |
| CCCCCCCC | – | inactive |
| CCOC(=O)c1c[nH]c2cc(OCC(C)C)c(OCC(C)C)cc2c1=O | – | inactive |
| CC(=O)Oc1cccc(C)c1 | – | inactive |
| CCC(=O)OC(=O)CC | – | inactive |
| O=C(O)CNC(=O)c1ccc([N+](=O)[O-])cc1 | – | inactive |
| CCC(=O)OC | – | inactive |
| O=[N+]([O-])c1ccccc1Nc1ccccc1 | – | inactive |
| CCN(CC)c1cccc(O)c1 | – | inactive |
| CCCCCC=CCC1CC(=O)OC1=O (configuration not stated) | – | inactive |

| Compound | AC50 | outcome |
| --- | --- | --- |
| CC1CCc2cc(F)cc3c(=O)c(C(=O)O)cn1c23 (configuration not stated) | – | inactive |
| CCOC(=O)COc1ccc2c(C)c(CCN(CC)CC)c(=O)oc2c1 | – | inactive |
| CCCCC | – | inactive |
| H-RKDVY-OH | – | inactive |
| CO/N=C(\C(=O)N[C@@H]1C(=O)N2C(C(=O)O)=CCS[C@H]12)c1csc(N)n1 | – | inactive |
| C#CCN(C)CCCOc1ccc(Cl)cc1Cl | – | inactive |
| CC(C(=O)O)c1ccc2c(c1)[nH]c1ccc(Cl)cc12 (configuration not stated) | – | inactive |
| C=CCn1cc[n+](C)c1 | – | inactive |
| C[S+](CC[C@H](N)C(=O)O)C[C@H]1O[C@@H](n2cnc3c(N)ncnc32)[C@H](O)[C@@H]1O (some centres not stated) | – | inactive |
| O=C(O)c1cc(O)c2c(c1)[C@H]([C@H]1c3cc(C(=O)O)cc(O)c3C(=O)c3c(O[C@@H]4O[C@H](CO)[C@@H](O)[C@H](O)[C@H]4O)cccc31)c1cccc(O[C@@H]3O[C@H](CO)[C@@H](O)[C@H](O)[C@H]3O)c1C2=O | – | inactive |
| CC(C)(C)OCC1CO1 (configuration not stated) | – | inactive |
| N=C(N=C(N)N)N1CCOCC1 | – | inactive |
| c1coc(Cn2cccc2)c1 | – | inactive |
| NCCCNCCCCNC(=O)C(O)NC(=O)CCCCCCN=C(N)N (configuration not stated) | – | inactive |
| C=C(C)C1CC=C(C)C(O)C1 (configuration not stated) | – | inactive |
| CC(C)[C@@H](N)C(=O)O | – | inactive |
| CCC1OCC(COc2ccc(Oc3ccccc3)cc2)O1 (configuration not stated) | – | inactive |
| CN1C(=O)CC(c2ccccc2)C1=O (configuration not stated) | – | inactive |
